Test [1] is described as follows: inhibitors of TNFa-induced NFkB p65 translocation, primary screen, imaging, HUVEC, MLSMR starter and 10KST1 sets (AID 438;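 active = inhibition above 20% together with a positive visual image hit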;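 note: compound added about 3h40 before a 20 min TNFalpha stimulation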;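 for inhibition: signal is the nuclear over cytoplasmic p65 intensity ratio per well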). Particulars: HUVEC TNFa-induced p65 nuclear translocation; cell count: measured here: nuclei count (cytotoxicity indicator), at 2.08 µM; inhibition: at 2 µM, stronger effect = higher value, 0% TNFa-plus-vehicle, 100% no-TNFa wells.
The nature of test [2]: inhibitors of mutant huntingtin aggregation, primary screen, imaging, exon1htt(103Q)mCFP cells, high-content imaging (AID 483;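 active = visual image review flags a hit and inhibition of aggregation exceeds 20%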;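 note: compound exposure lasted 3 days before fixation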;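 for nuclei count: percent of the per-plate median nuclei count of sample wells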). Particulars: exon1htt(103Q)mCFP cell line, aggregate imaging, at 2 µM; inhibition of aggregation: stronger effect = higher value; nuclei count: measured here: cell count, toxicity.
A short description of test [3]: inhibitors of E-selectin induction by TNFa, primary screen, imaging, HUVEC, immunofluorescence, MLSMR starter and 10KST1 sets (AID 487;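 active = visually confirmed hit in the image check and inhibition above 20%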;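 for inhibition: signal is fraction of cell area covered by stained E-selectin grains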;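 for nuclei count: 100% = median nuclei count of all wells on the same plate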). Conditions: HUVEC TNFalpha-induced E-selectin immunofluorescence imaging, at 2 µM; inhibition: stronger effect = higher value; nuclei count: measured here: cell number, toxicity.
Test [4] has as its target Voltage-gated potassium channel subunit beta-2 (Rattus norvegicus) (UniProt P62483). In words: KvBeta enzyme negative modulators, primary screen, biochemical, NADPH fluorescence (AID 622;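 active = fluorescence slope higher than the sample average by over 3 SD, cut at about -0.22 in these data, passing the limit was not always enough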;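 note: slope of raw intensity against log time taken from 70 to 1610 s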). Particulars: recombinant KvBeta, 4-cyanobenzaldehyde reduction, at 10 µM, stronger effect = higher value.
For test [5] the target is unchanged. In words: KvBeta positive modulators, primary screen, biochemical, NADPH fluorescence (AID 623;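 active = NADPH fluorescence slope more negative than the mean of all samples by about 3 SD, 99.7% confidence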;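 note: fluorescence intensity change per second fitted from 20 to 320 s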). Particulars: Recombinant KvBeta, NADPH fluorescence decrease slope, 10 min; at 10 µM; stronger effect = lower value.
In test [6] the target is Alpha-2C adrenergic receptor (Homo sapiens) (UniProt P18825). The test can be described thus: modulators of alpha2C/GIRK thallium flux, primary screen, cell-based, HEK293 alpha2C/GIRK1/2 (AID 624;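 active = fluorescence slope after compound addition differing from the mean of all screened samples at 99.7% confidence, in either direction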;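 note: slope of fluorescence ratio to pre-addition baseline per second over 15 to 24 s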). Particulars: thallium flux BTC fluorescence, at 10 µM, actives lie on both sides.
A short description of test [7]: inhibitors of Sendai virus-induced IRF3 signaling, primary screen, TLR/RLR signaling modifier project, cell-based, Sendai virus stimulus, luciferase, 10K MLSCN set (AID 602276;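 active = inhibition at or above 50% at 10 µM; inactive = inhibition below 50%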;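 note: firefly luciferase from ISG56 promoter only with Renilla not read in this screen; 0% = Sendai virus plus DMSO and 100% = medium plus DMSO without virus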). Conditions: HEK293 RL24 IRF3 luciferase reporter, at 10 µM, stronger effect = higher value.
The nature of test [8]: inhibitors of poly I:C-induced TLR3 signaling, primary screen, cell-based, poly I:C stimulus, luciferase, 10K MLSCN set (AID 602277). Conditions: HEK293-TLR3 RL24 IRF3 luciferase reporter, at 10 µM, stronger effect = higher value.

The source made the active and inactive calls.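 Rule for the calls, unless noted: active = inhibition of the reporter signal at or above 50%; inactive = inhibition below 50%.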

The term inhibition denotes the drop in the measured response relative to a control, in per cent.

Chain of Voltage-gated potassium channel subunit beta-2 (Rattus norvegicus) (P62483 whole entry, looked up): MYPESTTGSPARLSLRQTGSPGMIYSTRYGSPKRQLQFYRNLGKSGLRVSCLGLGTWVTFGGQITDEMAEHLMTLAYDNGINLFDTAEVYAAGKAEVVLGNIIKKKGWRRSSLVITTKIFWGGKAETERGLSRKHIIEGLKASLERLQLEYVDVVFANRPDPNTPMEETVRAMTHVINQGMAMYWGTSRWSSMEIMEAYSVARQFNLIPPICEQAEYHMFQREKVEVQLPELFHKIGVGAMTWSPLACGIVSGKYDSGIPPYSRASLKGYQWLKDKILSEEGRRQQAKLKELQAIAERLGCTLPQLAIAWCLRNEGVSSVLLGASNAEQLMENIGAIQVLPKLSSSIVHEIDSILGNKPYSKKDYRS
Chain of Alpha-2C adrenergic receptor (Homo sapiens) (P18825 whole entry, looked up): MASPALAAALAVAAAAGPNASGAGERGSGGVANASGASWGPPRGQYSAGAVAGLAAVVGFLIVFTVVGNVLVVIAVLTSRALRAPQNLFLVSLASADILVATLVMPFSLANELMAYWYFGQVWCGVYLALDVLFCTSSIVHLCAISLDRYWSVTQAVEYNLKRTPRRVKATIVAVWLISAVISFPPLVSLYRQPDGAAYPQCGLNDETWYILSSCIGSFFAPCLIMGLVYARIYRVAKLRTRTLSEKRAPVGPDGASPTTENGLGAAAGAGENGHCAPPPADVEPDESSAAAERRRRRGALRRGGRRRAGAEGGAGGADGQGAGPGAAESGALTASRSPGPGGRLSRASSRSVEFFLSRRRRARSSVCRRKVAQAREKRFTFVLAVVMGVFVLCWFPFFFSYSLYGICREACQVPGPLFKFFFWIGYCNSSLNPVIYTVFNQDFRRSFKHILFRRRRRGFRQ

Regarding `CCc1c(C(=O)Nc2ncn(Cc3cccc(C)c3)n2)csc1C`, in test [1], the cell count is 630. Also, the inhibition in test [1] was 1.2% (inactive); in test [3], -66.7% (inactive); in test [7], 7.43% (inactive); in test [8] it was 15.5% (inactive). Further, the inhibition of aggregation in test [2] is 2% (inactive). Besides, the nuclei count is 97.3% in test [2] and 110% in test [3]. Besides, in test [4], the fluorescence slope is -0.343 (inactive). Further, the NADPH fluorescence slope in test [5] is -4.3e-05 (inactive). Further, the slope in test [6] is 0.00495 (inactive).

`COc1ccccc1C(=O)Nc1nc2ccc(S(C)(=O)=O)cc2s1`: the cell count in test [1] stood at 417. For the same compound, the inhibition is -6.5% (inactive) in test [1], -32.3% (inactive) in test [3], -2.51% (inactive) in test [7] and -33.9% (inactive) in test [8]. In addition, in test [2], the inhibition of aggregation was -0.8% (inactive). In addition, the nuclei count in test [2] was determined as 115%; in test [3], 132%. In addition, in test [4], the fluorescence slope was -0.241 (inactive). Also, the NADPH fluorescence slope in test [5] is -6.6e-06 (inactive). The slope in test [6] was 0.00752 (inactive).

Turning to `O=C(CCNS(=O)(=O)c1ccc(Br)s1)N1CCCCC1`, the cell count in test [1] stood at 380. Also, the inhibition is 0.3% (inactive) in test [1], -86.3% (inactive) in test [3], -0.525% (inactive) in test [7] and 7.37% (inactive) in test [8]. Besides, the inhibition of aggregation in test [2] is -2% (inactive). The nuclei count came to 99.9% in test [2] and 106% in test [3]. Besides, the fluorescence slope in test [4] is -0.494 (inactive). Besides, the NADPH fluorescence slope in test [5] was -3.4e-05 (inactive). Moreover, the slope in test [6] is 0.00623 (inactive).

Regarding `CC(=O)N1CCN(S(=O)(=O)c2ccc(S(=O)(=O)NCC(C)C)cc2)CC1`, in test [1], the cell count was determined as 641. Moreover, the inhibition in test [1] was 1.6% (inactive); in test [3], -10.2% (inactive); in test [7], 14.8% (inactive); in test [8] it was 12.6% (inactive). For the same compound, the inhibition of aggregation in test [2] was 5.2% (inactive). The nuclei count turned out to be 102% in test [2] and 110% in test [3]. For the same compound, the fluorescence slope in test [4] is -0.399 (inactive). Moreover, the NADPH fluorescence slope in test [5] was -3.9e-05 (inactive). For the same compound, the slope in test [6] is 0.00517 (inactive).

For the compound `CCOC(=O)n1c(SCC(=O)N(CC)CC)nc2ccccc21`, the cell count in test [1] turned out to be 522. Besides, the inhibition in test [1] was 1% (inactive); in test [3], 44.9% (inactive); in test [7] it was 0.265% (inactive); in test [8], -26.4% (inactive). Moreover, in test [2], the inhibition of aggregation is 10.7% (inactive). Also, the values for the nuclei count in test [2] and in test [3] were 102% and 93.9%, respectively. Moreover, in test [4], the fluorescence slope is -0.597 (inactive). In addition, the NADPH fluorescence slope in test [5] was -4.3e-05 (inactive). Further, in test [6], the slope is 0.00594 (inactive).

On to `COc1ccc(C)cc1NC(=O)CCN1CCCC1`, for which, in test [1], the cell count turned out to be 257. Also, the inhibition in test [1] was -1.2% (inactive); in test [3] it was 6.5% (inactive); in test [7], 15.3% (inactive); in test [8], 16.2% (inactive). In test [2], the inhibition of aggregation was 7.8% (inactive). Besides, the results for the nuclei count in test [2] and in test [3] were 87.6% and 109%, respectively. Moreover, the fluorescence slope in test [4] is -0.442 (inactive). In addition, in test [5], the NADPH fluorescence slope was -3.8e-06 (inactive). The slope in test [6] was 0.00559 (inactive).

With `CCOc1ccc(N(C(C)C(=O)NC2CCCCCC2)S(C)(=O)=O)cc1` (centres undefined), in test [1], the cell count came to 355. Moreover, the inhibition was 2.7% (inactive) in test [1], -40.2% (inactive) in test [3], 3.76% (inactive) in test [7] and 19.7% (inactive) in test [8]. In test [2], the inhibition of aggregation is -10.8% (inactive). The values for the nuclei count in test [2] and in test [3] were 109% and 107%, respectively. Moreover, the fluorescence slope in test [4] was -0.342 (inactive). Besides, in test [5], the NADPH fluorescence slope is -4e-05 (inactive). Moreover, the slope in test [6] is 0.00764 (inactive).

For `Cc1ccc2[nH]c(=O)c(C(c3nnnn3CCc3ccccc3)N3CCOCC3)cc2c1` (centres undefined), the cell count in test [1] came to 715. Also, the inhibition in test [1] is -3.9% (inactive); in test [3] it was -38.7% (inactive); in test [7], 0.935% (inactive); in test [8] it was 26.5% (inactive). For the same compound, the inhibition of aggregation in test [2] is 1.1% (inactive). For the same compound, the nuclei count is 99% in test [2] and 95.6% in test [3]. Further, the fluorescence slope in test [4] is -0.482 (inactive). The NADPH fluorescence slope in test [5] was -4.6e-05 (inactive). Further, the slope in test [6] is 0.0072 (inactive).

With `Cc1cccc(OCc2nc(C#N)c(NCCN(C)C)o2)c1`, in test [1], the cell count is 628. Besides, the inhibition in test [1] was -2.9% (inactive); in test [3], -27.6% (inactive); in test [7], 9.05% (inactive); in test [8], 28.8% (inactive). The inhibition of aggregation in test [2] is -1.8% (inactive). Besides, the nuclei count worked out at 102% in test [2] and 105% in test [3]. Moreover, in test [4], the fluorescence slope is -0.514 (inactive). Moreover, the NADPH fluorescence slope in test [5] was -3.5e-05 (inactive). Also, the slope in test [6] was 0.00503 (inactive).

In the case of `Cc1nc(C)c2c(c1C(F)(F)F)-c1ccccc1C2(F)F`, the cell count in test [1] came to 397. Also, the inhibition in test [1] is 3.9% (inactive); in test [3], -30.7% (inactive); in test [7] it was -9.52% (inactive); in test [8], 98.9% (active). Besides, the inhibition of aggregation in test [2] was -0.1% (inactive). In addition, the nuclei count came to 108% in test [2] and 107% in test [3]. Further, the fluorescence slope in test [4] was -0.454 (inactive). Further, in test [5], the NADPH fluorescence slope was -8.2e-06 (inactive). Further, the slope in test [6] was 0.00655 (inactive).

Consider `CCOc1ccc2c(O)csc2c1`, for which, in test [1], the cell count worked out at 393. For the same compound, the inhibition in test [1] is 2% (inactive); in test [3] it was 7.7% (inactive); in test [7] it was 8.13% (inactive); in test [8], 10.6% (inactive). In test [2], the inhibition of aggregation is 7.4% (inactive). Further, the nuclei count in test [2] turned out to be 109%; in test [3] it was 103%. The fluorescence slope in test [4] is -0.371 (inactive). In addition, the NADPH fluorescence slope in test [5] is -4.2e-05 (inactive). Also, the slope in test [6] is 0.0033 (inactive).

In the case of `C=CCNC(=O)c1ccc(Cl)cc1Cl`, the cell count in test [1] is 344. The inhibition was 1.6% (inactive) in test [1], -31.6% (inactive) in test [3], 0.0277% (inactive) in test [7] and 23.8% (inactive) in test [8]. Moreover, the inhibition of aggregation in test [2] is -21.2% (inactive). Moreover, the results for the nuclei count in test [2] and in test [3] were 87.7% and 91.8%, respectively. The fluorescence slope in test [4] was -0.478 (inactive). For the same compound, in test [5], the NADPH fluorescence slope is -4.6e-05 (inactive). Moreover, the slope in test [6] is 0.00715 (inactive).

On to `CCN(CC(=O)NCc1cccs1)C(=O)c1cc(S(=O)(=O)N2CCOCC2)ccc1C`, for which the cell count in test [1] was found to be 591. Further, the inhibition is -9.6% (inactive) in test [1], -82.2% (inactive) in test [3], 1.74% (inactive) in test [7] and 27.8% (inactive) in test [8]. The inhibition of aggregation in test [2] was -22.2% (inactive). The nuclei count came to 107% in test [2] and 136% in test [3]. Moreover, the fluorescence slope in test [4] was -0.466 (inactive). Further, the NADPH fluorescence slope in test [5] is -3.7e-05 (inactive). The slope in test [6] was 0.00388 (inactive).

`COc1ccc(C)cc1S(=O)(=O)N(C)CC(=O)Nc1ccc2c(c1)OCO2`: the cell count in test [1] is 505. The inhibition in test [1] was -15.7% (inactive); in test [3], 26.3% (inactive); in test [7] it was 12.3% (inactive); in test [8], 12.3% (inactive). In addition, in test [2], the inhibition of aggregation was 8.7% (inactive). Also, the nuclei count in test [2] came out at 94.7%; in test [3], 84.9%. Moreover, the fluorescence slope in test [4] was -0.616 (inactive). The NADPH fluorescence slope in test [5] is -5e-05 (inactive). In test [6], the slope was 0.00341 (inactive).

The values are drawn from PubChem BioAssay.
